Holding throughout (assay): NCI-60 one-dose screen, 48 h (100 = growth as untreated, 0 = no growth, -100 = all killed)
Settings in all cases: 10 µM unless noted

The test system of assay [1] is SR leukemia.
Assay [2] concerns RPMI-8226 leukemia.
Assay [3] relates to OVCAR-8 ovarian.
The subject of assay [4] is OVCAR-5 ovarian.
Assay [5] has as its system OVCAR-4 ovarian.
The subject of assay [6] is SK-OV-3 ovarian.
In assay [7] the test system is IGROV1 ovarian.
For assay [8], the system named is OVCAR-3 ovarian.
Assay [9] deals with HS 578T breast.
The test system of assay [10] is NCI/ADR-RES ovarian.

Compounds without any hit were thinned out: in the full panel of roughly 83,000, 20% have a hit.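 Method: cells in 96-well plates; compound added at one concentration; 48 h incubation; percent growth measured; values under 10 scored active.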 Values without a mark were called inactive. Activity calls are given as the source filed them.

This is an account of results in PubChem BioAssay (NCI).

For `CC(=O)c1c(C)[nH]c(-c2nc3ccc(N4CCN(C)CC4)cc3[nH]2)c1-c1ccccc1`, the growth was 28.4% in assay [1]; 3.67% (active) in assay [2]; 45.6% in assay [3]; 34.8% in assay [4]; 33.4% in assay [5]; 20.5% in assay [6]. In addition, the growth was 23.8% in [7], 28.8% in [8], 9.13% (active) in assay [9] and 36.3% in [10].

In the case of `S=c1[nH]cccc1-c1nnc2n1Nc1nc3ccccc3cc1CS2`, the growth in assay [1] is 95.7%; in assay [2], 99.2%; in assay [3] it was 98%; in assay [4], 96%; in [5] it was 101%; in [6] it was 82.1%. The growth in [7] is 90.7%; in [8], 105%; in [9], 96.4%; in assay [10] it was 98.2%.

With `C[C@H]1[C@H](C)CC[C@]2(CO)CC[C@]3(C)C(=CC[C@@H]4[C@@]5(C)Cc6c([nH]c7ccccc67)C(C)(C)[C@@H]5CC[C@]43C)[C@H]12`, the growth in assay [1] was 75.8%; in assay [2], 83.7%; in assay [3] it was 77%; in [4], 116%; in assay [5], 89.8%; in assay [6] it was 96.9%. Moreover, the growth is 88.8% in [7], 87.4% in assay [8], 74.6% in [9] and 90.6% in assay [10].

For `O=C1Nc2ccccc2/C1=N/c1nc(-c2ccc(Cl)cc2)cs1`, the growth was 60.1% in [1]; 39.3% in [2]; 54.6% in assay [3]; 98.9% in assay [4]; 67.7% in assay [5]; 57.8% in assay [6]. The growth was 66.7% in [7], 64.9% in assay [8], 71.6% in assay [9] and 88.9% in [10].

As for `COc1ccc(C(=O)/C=C/c2cn(Cc3ccc(Cl)cc3)c3ccccc23)cc1`, the growth is 20.1% in [1]; 70.7% in assay [2]; 71% in [3]; 13.4% in assay [4]; 76.3% in [5]; 57.4% in assay [6]. Besides, the growth in assay [7] was 23.7%; in assay [8] it was 57.6%; in [9] it was 60%; in assay [10], 38.4%.

For `O=C1c2ccccc2C(=O)c2c(NCCN=Cc3ccccc3O)cccc21`, the growth was -33.2% (active) in assay [1]; 78.8% in [2]; 21% in assay [3]; 78.9% in [4]; 72.1% in assay [5]; 56.9% in [6]. The growth in [7] is 51.9%; in assay [8], 72.3%; in [9], 43.4%; in assay [10], 59.9%.

Turning to `O=C1Nc2cc(-c3ccncc3)ccc2/C1=C/c1ccc[nH]1`, the growth in assay [1] is 15%; in assay [2], 81.8%; in assay [3] it was 101%; in assay [4], 76.9%; in assay [5], 37.3%; in [6] it was 93.3%. In addition, the growth is 80.8% in assay [7], 85.2% in [8], 107% in [9] and 94.6% in assay [10].

For `Cc1[nH]n(C(=O)c2ccncc2)c(=O)c1N=Nc1ccc(F)c(Cl)c1`, the growth was 76.1% in [1]; 87.6% in [2]; 103% in [3]; 114% in assay [4]; 112% in [5]; 103% in assay [6]. Further, the growth is 95.3% in assay [7], 98.3% in assay [8], 89.1% in assay [9] and 95.6% in [10].

Turning to `CS(=O)(=O)Nc1cc(-c2ccc3ncnc(Nc4ccc5[nH]ncc5c4)c3c2)cnc1Cl`, the growth in assay [1] is 63.2%; in [2] it was 102%; in assay [3], 86%; in [4], 59.8%; in assay [5], 84.7%; in assay [6], 76%. Further, the growth in assay [7] was 42.5%; in assay [8], 59.2%; in assay [9] it was 21.7%; in assay [10] it was 91.2%.

Regarding `CCCCCCOc1ccc(/C=N/Nc2cc(C)nc3ccc(Br)cc23)cc1`, the growth in assay [1] was -32.2% (active); in [2], -42.4% (active); in assay [3], -36.1% (active); in assay [4], -92.7% (active); in assay [5], -88.5% (active); in assay [6], 101%. In addition, the growth in assay [7] is -85.3% (active); in assay [8] it was -91.6% (active); in assay [9] it was -40.4% (active); in assay [10], -67.1% (active).

Take `COc1cc(NCC(C)(O)CN(CC(C)C)CC(C)C)c2nc(C)ccc2c1` (stereo not given): the growth in [1] is 87.7%; in assay [2], 68.6%; in [3] it was 86.9%; in [4], 89.5%; in [5] it was 23.2%; in assay [6] it was 98.6%. For the same compound, the growth is 73.4% in [7], 24.8% in assay [8], 83.9% in assay [9] and 79.6% in [10].

As to `Cc1c2c(cc[n+]1Cc1ccc(F)cc1)c1ccc(OCc3cccc(F)c3)cc1n2Cc1cccc(F)c1`, the growth in [1] was -48.7% (active); in [2], -33% (active); in assay [3], -81.6% (active); in [4], 4.86% (active); in [5] it was -80.8% (active); in assay [6], 2.43% (active). Moreover, the growth in assay [7] is -67.4% (active); in [8], -98.5% (active); in [9], -40.9% (active); in assay [10], 85%.

As for `CCCCCCCCCCCC(=O)C(CCCCCCCCCC)C(=O)Nc1ccccc1` (stereo not given), the growth is 99.7% in assay [1]; 99.2% in assay [2]; 103% in assay [3]; 101% in assay [4]; 102% in assay [5]; 108% in assay [6]. Also, the growth in assay [7] is 89.2%; in [8], 112%; in assay [9], 96.8%; in [10], 102%.
